Laboratory results from PubChem BioAssay (NCI).
Compounds without any hit were thinned out: in the full panel of roughly 83,000, 20% have a hit.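 Negative percent growth values reflect cell death: -40 means 40% of the cells present at the start died, and -100 means all died.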 Calls of active or inactive are those of the source. The calls were made as follows: active = growth percent below 10; inactive = the rest.

Tests used:
Experiment in all cases: NCI-60 one-dose screen, 48 h (100 = growth as untreated, 0 = no growth, -100 = all killed)
Conditions in all cases: 10 µM unless noted
[1] = test system: SK-MEL-2 melanoma
[2] = test system: EKVX NSCLC
[3] = test system: SN12C renal
[4] = test system: UO-31 renal
[5] = test system: TK-10 renal
[6] = test system: ACHN renal
[7] = test system: CAKI-1 renal
[8] = test system: A498 renal
[9] = test system: CCRF-CEM leukemia
[10] = test system: MOLT-4 leukemia
[11] = test system: SR leukemia
[12] = test system: RPMI-8226 leukemia
[13] = test system: OVCAR-8 ovarian
[14] = test system: OVCAR-5 ovarian
[15] = test system: OVCAR-4 ovarian
[16] = test system: SK-OV-3 ovarian
[17] = test system: IGROV1 ovarian
[18] = test system: OVCAR-3 ovarian
[19] = test system: HS 578T breast
[20] = test system: NCI/ADR-RES ovarian

Measured: growth

COc1ccc2c(c1)c(-c1nc(-c3c[nH]c4ncccc34)cs1)cn2CCO
inactive: [1] 48.7% | [2] 34.9% | [3] 63.5% | [4] 16.1% | [5] 58.3% | [6] 26.7% | [7] 35.5% | [9] 41.3% | [10] 55% | [11] 37.8% | [12] 39.9% | [13] 56.2% | [14] 68.2% | [15] 42.1% | [16] 30% | [17] 43.4% | [18] 78.7% | [19] 33.5% | [20] 76%
active: [8] -0.474%

CC(=O)Oc1ccc(OC(C)=O)c2ccccc12
active: [9] -6.08% | [10] -13.9% | [12] 6.57% | [15] -96.4%
inactive: [1] 113% | [2] 92.3% | [3] 85.8% | [4] 23.7% | [5] 103% | [6] 75.7% | [7] 100% | [8] 118% | [11] 56.8% | [13] 48.8% | [14] 98.4% | [16] 102% | [17] 68.5% | [18] 59.7% | [19] 109% | [20] 64.5%

C/C(=N\O)c1ccc(NC(=O)CSc2nnc(-c3cc(-c4ccc(S(N)(=O)=O)cc4)nc4ccccc34)n2-c2ccccc2)cc1
inactive: [1] 84% | [2] 77.3% | [3] 78.6% | [4] 85.3% | [5] 80.8% | [6] 95.9% | [7] 55.6% | [8] 39.7% | [9] 40.5% | [10] 32.3% | [11] 24.2% | [12] 34.4% | [13] 59.4% | [14] 96.6% | [15] 91.6% | [16] 108% | [17] 63% | [18] 78% | [19] 61.7% | [20] 98.9%

C#CCNC(=O)[C@]1(C)CCC[C@@]2(C)[C@H]1CC=C1C=C(C(C)C)CC[C@@H]12
inactive: [1] 95.9% | [2] 94.6% | [3] 96.7% | [4] 88.8% | [5] 99.7% | [6] 106% | [7] 87.9% | [8] 102% | [9] 110% | [10] 87.9% | [11] 105% | [12] 103% | [13] 113% | [14] 113% | [15] 101% | [16] 104% | [17] 99.3% | [18] 106% | [19] 106% | [20] 104%

CCC1S/C(=N\N=C(\C)c2cc3cc(Cl)ccc3o2)N(c2ccccc2)C1=O (stereo not given)
inactive: [1] 299% | [2] 102% | [3] 118% | [4] 145% | [5] 88% | [6] 103% | [7] 60.1% | [8] 22.2% | [10] 36.4% | [11] 85.1% | [12] 83.7% | [13] 126% | [14] 100% | [15] 107% | [16] 108% | [17] 671% | [18] 75.5% | [19] 52.4% | [20] 90.8%
active: [9] -53.2%

C#CC#CC#CC#CC#CC#CC#CC#CCC1OC[C@H](COC(=O)O[C@@H](C(=O)O[C@H]2C[C@@]3(O)[C@@H](OC(=O)c4ccccc4)[C@@H]4[C@]5(OC(C)=O)CO[C@@H]5C[C@H](O)[C@@]4(C)C(=O)[C@H](OC(C)=O)C(=C2C)C3(C)C)[C@@H](NC(=O)c2ccccc2)c2ccccc2)O1 (stereo not given in full)
active: [8] -1.18% | [18] 9.45% | [19] 8.95%
inactive: [1] 36.2% | [2] 60.2% | [3] 31.2% | [4] 95.1% | [5] 84.9% | [6] 69.8% | [7] 59.5% | [9] 15.1% | [10] 28.5% | [11] 24.6% | [12] 15.4% | [13] 31.4% | [14] 26% | [15] 57.5% | [16] 53.5% | [17] 33.2% | [20] 106%

CCCC(CC)(C(=O)Nc1ccc2nc(C)cc(N)c2c1)C(=O)Nc1ccc2nc(C)cc(N)c2c1
inactive: [1] 108% | [2] 101% | [3] 105% | [4] 90.1% | [5] 96.5% | [6] 105% | [7] 91.9% | [8] 104% | [9] 99.9% | [10] 98.8% | [11] 96.1% | [12] 100% | [13] 103% | [14] 85.1% | [15] 83.8% | [16] 93.1% | [17] 111% | [18] 108% | [19] 106% | [20] 109%

COc1ccc(/C=C/c2c(C(=O)/C=C/c3ccccc3)c(C)nc3ccccc23)cc1
inactive: [1] 14.2% | [2] 41% | [3] 23.6% | [5] 25.1% | [7] 20.9% | [8] 46.6% | [11] 10.7% | [15] 37.2% | [16] 63.6% | [19] 38.2%
active: [4] -7.16% | [6] 7.53% | [9] 7.45% | [10] 6.35% | [12] 0.598% | [13] 0.97% | [14] -29.3% | [17] 6.06% | [18] -22.4% | [20] 3.63%

O=C(Nc1ccccc1O)c1ccc(CNC(=O)c2ccsc2Nc2ccnc(C(F)(F)F)c2)cc1
active: [1] -20.9% | [5] -13.7% | [7] 9.72% | [8] -14.5% | [9] 5.36% | [10] 4.64% | [12] -1.09% | [19] 4.47% | [20] 8.13%
inactive: [2] 37.8% | [3] 45.9% | [4] 19.1% | [6] 20.2% | [11] 22% | [13] 18.4% | [14] 44.3% | [15] 47.3% | [16] 49.1% | [17] 31.9% | [18] 21.6%

Cc1ccc(CNc2ccc3nc(CCC(C)C)[nH]c3c2)cc1
inactive: [1] 107% | [2] 96% | [3] 85.9% | [4] 68.6% | [5] 113% | [6] 99.3% | [7] 89.1% | [8] 97.1% | [9] 93.7% | [10] 81.4% | [11] 85.9% | [12] 87.4% | [13] 89.9% | [14] 101% | [15] 85.1% | [16] 100% | [17] 77.4% | [18] 88.9% | [19] 96.3% | [20] 89.6%

CN(C)CCCNC(=O)c1cncnc1Nc1ccc(OCc2cccc(F)c2)c(Cl)c1
inactive: [2] 62.8% | [3] 28.7% | [14] 36.1% | [15] 25.7% | [20] 43.3%
active: [1] -35.7% | [4] -4.99% | [5] -71.7% | [6] -36.8% | [7] -19.3% | [8] -8.81% | [9] -34.2% | [10] -40.9% | [11] -48.5% | [12] -14.6% | [13] 1.06% | [16] -24% | [17] 1.4% | [18] 6.33% | [19] -30%

COc1ccc(C(O)c2cc3c(N)c(C(=O)Nc4cccc(Cl)c4C)sc3nc2C)cc1 (stereo not given)
active: [8] -24.7% | [11] 0.176% | [12] -2.02% | [18] -11% | [20] 7.99%
inactive: [1] 17% | [2] 35% | [3] 13.6% | [4] 17.9% | [5] 44.1% | [6] 24.7% | [7] 13.8% | [9] 10.1% | [10] 15.2% | [13] 10.1% | [14] 35.5% | [15] 25.7% | [16] 11.6% | [17] 10.7% | [19] 13.6%

COc1ccc(CCN2C(=O)/C(=C/c3ccc(C4Oc5ccccc5C5CC(c6ccccc6)=NN54)cc3)SC2=S)cc1 (stereo not given)
inactive: [1] 103% | [2] 97.4% | [3] 101% | [4] 80.7% | [5] 104% | [6] 102% | [7] 89.8% | [8] 115% | [9] 36.6% | [10] 100% | [11] 105% | [12] 96% | [13] 108% | [14] 103% | [15] 109% | [16] 103% | [17] 100% | [18] 105% | [19] 103% | [20] 110%

O=C(C1=Cc2cc3ccccc3n2Cc2cnnn21)c1ccc(O)cc1
inactive: [1] 59% | [2] 89.9% | [3] 57.7% | [4] 63.1% | [5] 90.9% | [6] 75.4% | [7] 37.5% | [8] 111% | [9] 72.5% | [10] 44.6% | [11] 35.1% | [12] 63.8% | [13] 64.8% | [14] 91.2% | [15] 81.3% | [16] 74.5% | [17] 41.1% | [18] 20.6% | [19] 49.4% | [20] 37.2%
